From PubChem
Rows were chosen to be rich in hits. Some 2.8% of all compounds tested hit in one or more screens of this group.
KLK7 zymogen act: activators of human kallikrein-7 zymogen. purified proKLK7, EDANS-DABCYL substrate fluorescence; 100% is mature enzyme control, 0% vehicle. activation, % at 7 µM. 0.9% of 370,000 active;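 active means activation above the mean of all tested compounds plus 3 SD, computed per campaign excluding outliers beyond control limits, cut at about 13% in these data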
Target sequence (P49862 whole entry, looked up): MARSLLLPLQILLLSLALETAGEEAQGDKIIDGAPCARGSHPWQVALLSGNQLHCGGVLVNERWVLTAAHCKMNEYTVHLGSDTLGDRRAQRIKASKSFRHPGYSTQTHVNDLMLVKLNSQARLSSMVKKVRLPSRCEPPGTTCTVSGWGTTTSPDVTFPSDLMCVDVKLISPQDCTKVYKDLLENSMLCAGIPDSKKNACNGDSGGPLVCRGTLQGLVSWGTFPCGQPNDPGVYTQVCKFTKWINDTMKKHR
JMJD2C inh: inhibitors of human GASC-1 (JMJD2C) demethylase; 0.069% of 330,000 active; inhibition, % at 2.35 µM; GST-JMJD2C(1-420) H3K9me3 demethylation, DELFIA europium; Q9H3R0;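 active means more than half of a compound's replicate wells show inhibition beyond 50%, single wells judged on their own value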;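 further: signal counts dimethyl H3K9 product captured on neutravidin plate; 0% = median of DMSO wells and 100% = 0.3 times that DMSO median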
PP5 inh: inhibitors of human protein phosphatase 5 (PP5); P53041; purified PP5c, OMFP substrate fluorescence; 0.18% of 320,000 active; AID 1987; inhibition, % at 6.7 µM;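 active means inhibition above the campaign's mean inhibition across all tested compounds plus 3 SD, cut at about 9.5% in these data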;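 further: 0% = DMSO only and 100% = 100 µM cantharidin control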
Rev-erbA mod: Rev-erb alpha (human) modulation; P20393; Rev-erbα–FITC-DNA binding, fluorescence polarization, 90 min; activity, % at 10 µM; 0.79% of 370,000 active;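 active means activity above about 14%, limit read from the data; passing the limit was not always enough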;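 further: 0% = DMSO wells with 35 nM protein and 100% = DMSO wells with 750 nM protein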
PP1 counter: counter-screen for PP5 inhibitors: inhibitors of human PP1-alpha | AID 2235 | 0.9% of 320,000 active | P62136 | inhibition, % at 6.7 µM | purified PP1alpha, OMFP fluorescence;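 active means inhibition above the mean inhibition of all tested compounds plus 3 SD, computed separately for each screening campaign, cut at about 15% in these data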
PG9 binder: binds the HIV-1 gp120 antibody PG9; TR-FRET gp120-PG9 antibody binding; inhibition, % at 6.7 µM; 0.43% of 360,000 active; in the data active means inhibition above about 8.5%
PP1 confirm: confirmation of human PP1 phosphatase inhibitors; shares compounds with PP1 counter; purified PP1alpha, OMFP substrate fluorescence; inhibition, % at 6.7 µM; 52% of 1,900 active; AID 2358;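 active means mean PP1 inhibition above a set limit taken from the earlier primary screen, cut at about 15% in these data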
PP5 counter: PP5 phosphatase inhibition, counter-screen for PP1 inhibitors | shares compounds with PP1 counter | purified PP5c, OMFP fluorescence | inhibition, % at 6.7 µM | 4% of 1,900 active | AID 2360;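 active means mean PP5 inhibition over triplicate wells above about 9.5% taken from the earlier PP1 screen, limit read from the data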
Numbers without * were called inactive; nt = no result shown.

SMILES	KLK7 zymogen act	JMJD2C inh	PP5 inh	Rev-erbA mod	PP1 counter	PG9 binder	PP1 confirm	PP5 counter
Cc1cccc(-n2c(-c3ccncc3)n[nH]c2=S)c1C	0	19	0	-2	19*	2	-4	-5
Cc1ccc2nc(/N=C(\N)NC(=O)NC3CCCCC3)nc(C)c2c1	0	-7	2	-1	22*	-1	33*	1
NS(=O)(=O)c1cccc(NC(=O)CSc2nc3nc(-c4cccs4)cc(C(F)(F)F)c3c(=O)[nH]2)c1	1	-6	4	4	27*	0	21*	2
COc1ccccc1C(=O)NC(=O)COC(=O)c1ccc(Cl)cc1[N+](=O)[O-]	-1	-8	2	-3	-4	-4	nt	nt
COc1ccc(CN2C(=O)c3cccnc3C2O)cc1 (stereo not drawn)	0	0	8	3	34*	1	25*	-4
C/C(CC(=O)Nc1ccc(Cl)c(C(F)(F)F)c1)=N\NC(=O)c1cc2ccccc2cc1O	-1	4	3	2	19*	-2	8	-3
CCCCNC(=O)CSc1nc2ccc(N3CCOCC3)cc2c(=O)n1Cc1ccc(OC)cc1	-4	nt	nt	-4	nt	-1	nt	nt
O=C(Nc1nc(-c2nc3ccccc3s2)cs1)c1ccco1	0	7	3	-3	23*	-12	26*	-3
COc1c2occc2cc2ccc(=O)oc12	1	nt	0	-2	-4	1	nt	nt
CN1CCN(C(c2ccc(Br)cc2)c2cc(Cl)c3cccnc3c2O)CC1 (stereo not drawn)	0	-8	5	-2	24*	0	3	-1
O=C(NCc1ccccc1)[C@@H]1CCCN1C(=O)[C@H]1CCCN1C(=O)C1CCCCC1	1	nt	nt	-1	nt	-2	nt	nt
O=C(O)C1C2C=CC(C2)C1C(=O)Nc1ccc2c(c1)OCCO2 (stereo not drawn)	nt	1	0	nt	1	nt	nt	nt
O=c1cc(-c2ccccc2)cc(-c2ccccc2)n1CCCO	0	5	-10	0	19*	-2	-4	-7
COc1cccc(/C=C/C(=O)OCC(=O)Nc2nnc(-c3ccccc3)o2)c1	nt	-5	-2	nt	38*	nt	25*	-1
Cc1c(C)c2cc(Cl)c(O)c(CN3CCCCC3)c2oc1=O	nt	4	-1	nt	-3	nt	nt	nt
O=c1c(C(c2ccccc2)c2c(O)sc3ccccc3c2=O)c(O)sc2ccccc12	0	7	3	-1	25*	-4	31*	1
Cc1nnc(N(C)C(=O)c2cccnc2)s1	-1	-14	1	1	0	1	nt	nt
O=C(O)c1cc(-c2cccs2)nn1-c1ccccc1	1	5	-1	0	28*	1	24*	-5
CN(c1ccccc1)c1ccc(/C=C(\CCC(=O)O)c2nc3ccccc3s2)cc1[N+](=O)[O-]	0	15	7	-2	26*	-2	15	-3
CN(Cc1ccc(F)cc1)C(=O)CN1C(=O)C2(OCCCO2)c2ccccc21	0	nt	nt	0	nt	nt	nt	nt
CCc1nnc(NC(=O)CSc2sc3c(O)cc(=O)[nH]c3c2C#N)s1	-1	-19	0	-18	18*	-1	3	-3
O=C(NCc1ccccc1)c1ccc2nc(-c3ccco3)c(-c3ccco3)nc2c1	-2	-8	2	-14	28*	2	8	7
c1ccc(CCNc2nc(-c3ccccn3)nc3ccccc23)cc1	0	-6	4	4	29*	-4	50*	-4
O=C(Nc1nc(-c2ccccn2)cs1)c1ncc(Cl)c(Cl)c1Cl	0	8	2	3	37*	-1	41*	1
